Results with a measured potency or affinity are listed apart. Inconclusive results are not listed. The source made the active and inactive calls.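 The calls were made as follows: active = fitted half-maximal concentration no higher than twice the top tested dose, in every repeat run; inconclusive = repeat runs disagree, poor fit, or flat partial inhibition; inactive = the rest.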

In the test the target is Endoplasmic reticulum aminopeptidase 1 (Homo sapiens) (UniProt Q9NZ08). As to the kind of experiment: ERAP1 aminopeptidase inhibitors, dose response, biochemical, cherry-pick, set 2, plate reader (AID 743314).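 Also: 0% = neutral control wells and -100% = L-leucinethiol positive control.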 To be noted: Recombinant ERAP1, Leu-AMC fluorescence, 60 min; series mostly up to 11 µM; activity change, negative = inhibition: at the top concentration.
Sequence of Endoplasmic reticulum aminopeptidase 1 (Homo sapiens) (Q9NZ08 whole entry, looked up): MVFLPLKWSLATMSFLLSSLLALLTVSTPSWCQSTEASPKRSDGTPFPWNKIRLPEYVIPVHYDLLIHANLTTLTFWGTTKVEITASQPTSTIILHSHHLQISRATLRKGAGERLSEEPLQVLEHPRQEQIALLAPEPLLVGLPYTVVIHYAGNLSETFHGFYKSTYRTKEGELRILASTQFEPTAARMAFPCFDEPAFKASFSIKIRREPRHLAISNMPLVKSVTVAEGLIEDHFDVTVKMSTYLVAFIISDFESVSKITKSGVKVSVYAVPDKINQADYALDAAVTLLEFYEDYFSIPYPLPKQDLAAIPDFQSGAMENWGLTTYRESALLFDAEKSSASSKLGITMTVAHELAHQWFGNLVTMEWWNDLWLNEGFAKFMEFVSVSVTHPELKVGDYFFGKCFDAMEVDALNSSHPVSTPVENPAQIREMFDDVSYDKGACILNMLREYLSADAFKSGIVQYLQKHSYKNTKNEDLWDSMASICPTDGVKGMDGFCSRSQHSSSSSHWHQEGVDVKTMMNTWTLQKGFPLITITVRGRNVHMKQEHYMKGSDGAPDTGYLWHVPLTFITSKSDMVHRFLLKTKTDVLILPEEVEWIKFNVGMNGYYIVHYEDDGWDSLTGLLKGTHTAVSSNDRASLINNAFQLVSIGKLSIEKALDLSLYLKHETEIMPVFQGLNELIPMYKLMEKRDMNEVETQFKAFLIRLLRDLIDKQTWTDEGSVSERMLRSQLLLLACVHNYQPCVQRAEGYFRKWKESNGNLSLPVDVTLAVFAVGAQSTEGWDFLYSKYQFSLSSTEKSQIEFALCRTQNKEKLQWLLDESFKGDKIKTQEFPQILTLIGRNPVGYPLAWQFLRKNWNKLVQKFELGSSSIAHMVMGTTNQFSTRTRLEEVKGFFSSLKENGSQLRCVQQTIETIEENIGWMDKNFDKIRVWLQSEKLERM
For `O=C(O)[C@@H]1[C@@H](CO)[C@@H]2Cn3c(ccc(/C=C/c4ccccc4)c3=O)[C@@H]2N1Cc1ccc2c(c1)OCO2`, the “activity change, negative = inhibition” value was 3.6% (inactive).

Turning to `COc1ccc(C2=NN(c3ccc(C(=O)O)cc3)C(c3ccc(OC)c(OC)c3)C2)cc1` (stereo unspecified), the “activity change, negative = inhibition” value was 364% (inactive).

Consider `Cc1noc(C)c1NC(=O)N(C)C[C@@H]1Oc2c(NC(=O)Nc3ccc(F)cc3)cccc2C(=O)N([C@@H](C)CO)C[C@@H]1C`, for which the “activity change, negative = inhibition” value is 51.5% (inactive).

On to `C[C@@H]1CCCCO[C@H](CN(C)Cc2ccc(C(=O)O)cc2)[C@H](C)CN([C@@H](C)CO)C(=O)c2cc(NC(=O)Nc3ccc(C(F)(F)F)cc3)ccc2O1`, for which the “activity change, negative = inhibition” value was 216% [at 5.6 µM] (inactive).

For `COc1ccc(-c2c(C)c3ccc(O)cc3oc2=O)cc1OC`, the “activity change, negative = inhibition” value was 2.53% (inactive).

Turning to `CCc1c(C)c2cc(Cl)c(O)c(CN3CCCC3)c2oc1=O`, the “activity change, negative = inhibition” value is 20.7% (inactive).

With `CCN(CC(=O)Nc1ccccc1C(F)(F)F)C(=O)Cn1c(=O)cnc2ccccc21`, the “activity change, negative = inhibition” value was -3.54% (inactive).

Turning to `CN(C)C(=O)[C@H]1[C@H](CO)[C@H]2Cn3c(cccc3=O)[C@@H]1N2CC1CCCC1`, the “activity change, negative = inhibition” value was 31.6% (inactive).

For `CNc1cncc(-c2cccc(C(=O)N(C)C)c2)n1`, the “activity change, negative = inhibition” value is -17.7% (inactive).

Take `C[C@@H]1CCCCO[C@@H](CN(C)C)[C@H](C)CN([C@@H](C)CO)C(=O)c2cc(NS(=O)(=O)c3ccc(Cl)cc3)ccc2O1`: the “activity change, negative = inhibition” value is 22.3% (inactive).

As for `CC(C)C(NC(=O)CCNC(=O)c1ccc([N+](=O)[O-])cc1)c1nc2ccccc2[nH]1` (stereo unspecified), the “activity change, negative = inhibition” value is 1.84% (inactive).

Regarding `O=C(CC1CC1)N1[C@H](CO)[C@H](c2ccccc2)C12CN(Cc1cc(F)ccc1F)C2`, the “activity change, negative = inhibition” value was 11.5% (inactive).

On to `CCN(CC)CCCN=C1N[C@@H](c2ccccc2)C(C(=O)OC)=C(C)N1CC`, for which the “activity change, negative = inhibition” value was -11.5% (inactive).

`O=C(O)c1ccc(N2N=C(c3ccccc3)CC2c2ccccc2)cc1` (stereo unspecified): the activity change, negative = inhibition is -7.44% [at 2.6 µM] (inactive).

For `Cc1noc(C)c1NC(=O)N(C)C[C@H]1Oc2c(NC(=O)Nc3ccc(F)cc3)cccc2C(=O)N([C@@H](C)CO)C[C@@H]1C`, the “activity change, negative = inhibition” value was 16.4% (inactive).

In the case of `C[C@@H]1CN([C@@H](C)CO)C(=O)c2cccc(NC(=O)c3cnccn3)c2O[C@H]1CN(C)Cc1ccc(Cl)c(Cl)c1`, the “activity change, negative = inhibition” value is 17.8% (inactive).

In the case of `CC(=O)N1CC[C@@H]2[C@@H](CO)N(C)c3ccc(-c4ccc(C#N)cc4)cc3[C@@H]21`, the “activity change, negative = inhibition” value is -0.418% (inactive).

As to `CCN1CCCC1CNS(=O)(=O)c1cccc(C(F)(F)F)c1` (stereo unspecified), the “activity change, negative = inhibition” value was -3.89% (inactive).

Regarding `C[C@@H]1CN([C@@H](C)CO)C(=O)c2cc(NC(=O)CCN3CCOCC3)ccc2O[C@@H]1CN(C)S(=O)(=O)c1ccccc1`, the “activity change, negative = inhibition” value is 15.8% (inactive).

For the molecule `C[C@@H]1CN([C@H](C)CO)C(=O)c2cc(NC(=O)CCN3CCOCC3)ccc2O[C@@H]1CN(C)S(=O)(=O)c1ccccc1`, the “activity change, negative = inhibition” value was 23.2% (inactive).

Regarding `Cc1c(O)ccc2c(CN3CCN(Cc4ccccc4)CC3)cc(=O)oc12`, the “activity change, negative = inhibition” value was 145% (inactive).

In the case of `O=S(=O)(Nc1cccc(-c2cn3c(n2)SCC3)c1)c1ccccc1`, the “activity change, negative = inhibition” value was -4.83% (inactive).

Take `O=C(C[C@H]1CC[C@@H](NC(=O)Cc2ccccn2)[C@@H](CO)O1)NCCCN1CCOCC1`: the “activity change, negative = inhibition” value is 32.1% (inactive).

As to `COc1ccc(CN(C)C[C@@H]2Oc3c(NC(=O)NC4CCCCC4)cccc3C(=O)N([C@H](C)CO)C[C@H]2C)cc1`, the “activity change, negative = inhibition” value is 17.6% (inactive).

With `CCCC(=O)Nc1ccc2c(c1)OC[C@@H](C)N(CC1CCOCC1)C[C@H](C)[C@@H](OC)CN(C)C2=O`, the “activity change, negative = inhibition” value was 37.4% (inactive).

On to `CN(CC(=O)Nc1cccc(F)c1)C(=O)CCc1nc2ccccc2c(=O)[nH]1`, for which the “activity change, negative = inhibition” value was 8.54% (inactive).

Take `COc1ccc(CN(C)C[C@@H]2OCCCC[C@H](C)Oc3ccc(NS(=O)(=O)c4cccs4)cc3C(=O)N([C@@H](C)CO)C[C@H]2C)cc1`: the “activity change, negative = inhibition” value is 44.6% (inactive).

As for `CN1CCN(S(=O)(=O)c2ccc(C3CCCCC3)cc2)CC1`, the “activity change, negative = inhibition” value is -7.06% (inactive).

For the molecule `COc1ccc(CN(C)C(=O)CCCNC(=O)c2ccc(Cl)cc2)cc1`, the “activity change, negative = inhibition” value is -4.67% (inactive).

For the molecule `Cc1ccc(C)c(NC(=O)C2CC(O)CN2C(=O)Oc2ccccc2)c1` (stereo unspecified), the “activity change, negative = inhibition” value was -1.41% (inactive).

As to `CCC(=O)N1[C@@H](CO)[C@@H](c2ccccc2)C12CN(Cc1cccnc1)C2`, the “activity change, negative = inhibition” value was 43% (inactive).

For `Cc1ccc2nc3c(cc(C(=O)NCc4ccccc4)c(=N)n3CCCn3ccnc3)c(=O)n2c1`, the “activity change, negative = inhibition” value was 51.3% (inactive).

Regarding `CCc1cccc(C)c1NC(=O)c1cc(=O)[nH]c2ccc(S(=O)(=O)N3CCOCC3)cc12`, the “activity change, negative = inhibition” value was 2.94% (inactive).

Consider `COc1ccc2c3c([nH]c2c1)[C@@H](CO)N(Cc1cc(F)ccc1F)CC31CN(C(=O)CN(C)C)C1`, for which the “activity change, negative = inhibition” value was 35.7% (inactive).

Turning to `COc1ccc(CN(C)C[C@@H]2Oc3c(NC(=O)NC4CCCCC4)cccc3C(=O)N([C@@H](C)CO)C[C@@H]2C)cc1`, the “activity change, negative = inhibition” value is 29.8% (inactive).

With `C[C@H](CO)N1C[C@H](C)[C@@H](CN(C)Cc2ccc(C(=O)O)cc2)OCCCC[C@H](C)Oc2ccc(NC(=O)Nc3ccccc3)cc2C1=O`, the “activity change, negative = inhibition” value was 58.9% (inactive).

The record behind these values is PubChem BioAssay AID743314 (Broad Institute, 2014).
